Results from PubChem BioAssay (NCI).
The panel holds about 83,000 compounds, 20% with a hit somewhere; the sample as a whole holds those more often.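 Percent growth is the endpoint: 0 to 100 indicates growth inhibition (40 means 60% inhibition), 0 means no net growth, and negative values indicate cell death.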 Active and inactive are the calls of the source. How the source made its calls: active means growth percent below 10; inactive means the rest.

Tested on: MDA-MB-468 breast
Assay: NCI-60 one-dose screen, 48 h (100 = growth as untreated, 0 = no growth, -100 = all killed)
Conditions: 10 µM unless noted

Row | SMILES | growth
1 | COc1cc2ncnc(Nc3ccc(C(=O)/C=C/c4ccc(C(F)(F)F)cc4F)cc3)c2cc1OC | 107% (inactive)
2 | CS(=O)(=O)c1ccc(-n2cc(/C=N/O)c(-c3ccccc3)n2)cc1 | 35% (inactive)
3 | CCC(CCCN(CC)CCc1ccccc1)OC(=O)c1cc(OC)c(OC)c(OC)c1 (stereo not given) | 93.1% (inactive)
4 | Nc1ccc2c(c1)C(=O)C(=O)c1c-2nc2ccccn12 | -38.2% (active)
5 | Nc1ncc(-c2ccc3ncnc(Nc4ccc(F)c(Cl)c4)c3c2)cn1 | -22.3% (active)
6 | C/C(=N\Nc1cc(C)nc2ccc(Br)cc12)c1ccc([N+](=O)[O-])cc1 | 51.5% (inactive)
7 | COc1ccc(Nc2nc(SCC(C)C)nc(-c3ccc(F)cc3)c2C#N)cc1 | 32.6% (inactive)
8 | C=C1C(=O)O[C@H]2[C@H]1CC/C(CNC(=O)/C=C/c1cccc(OC)c1)=C\CC[C@@]1(C)O[C@@H]21 | -36.5% (active)
9 | CC(C)OC(=O)NNC(=O)c1ccncc1 | 118% (inactive)
10 | O=C1/C(=C/c2ccccc2[N+](=O)[O-])Oc2ccc(O)c(O)c21 | 37.5% (inactive)
11 | C=CCn1c(C)nc2cc(Nc3nc(N4CCOCC4)nc4nc[nH]c34)ccc21 | 85.1% (inactive)
12 | N#Cc1c(-c2cccs2)cc(-c2cnccn2)nc1SCC(=O)N/N=C/c1ccccc1 | 9.18% (active)
13 | COc1cc2ncnc(Nc3ccc(F)c(Cl)c3)c2cc1OCC(=O)N1CCOCC1 | -15.9% (active)
14 | Cn1cc(-c2nc(-c3c[nH]c4ncc(F)cc34)cs2)c2cccnc21 | -0.356% (active)
15 | O=C(Nc1ncc(Cc2ccccc2)s1)c1sc2ccccc2c1Cl | 7.07% (active)
16 | NC/C(=C/F)COc1ccc2nc(NCc3cccnc3)oc2c1 | 107% (inactive)
17 | COc1ccc2c(c1)c(CC(=O)[Se]CC#N)c(C)n2C(=O)c1ccc(Cl)cc1 | -43.2% (active)
18 | COc1cc(/C=C\C(=O)O)ccc1OCc1ccccc1 | 92.5% (inactive)
19 | O=C(O)c1cccc(CN2CCN(c3cc4c(cc3F)c(=O)c(C(=O)O)cn4C3CC3)CC2)c1O | 101% (inactive)
20 | CCSC1=CC(=O)c2ccccc2C1=O | -88.1% (active)

Row | SMILES | growth
21 | O=C(CCl)N1CCCc2ccccc21 | 80.9% (inactive)
22 | CCCCCCCC/C=C/CCCCCCCC1=NC(C)(C)CN1CCO | -64.5% (active)
23 | NS(=O)(=O)c1ccc(-n2nc(-c3ccccc3)ccc2=O)cc1 | 104% (inactive)
24 | COC(=O)[C@@H](CCCCNC(=O)[C@]12CCC(C)(C)C[C@@H]1C1=CC[C@@H]3[C@@]4(C)C/C(=C/c5ccco5)C(=O)C(C)(C)[C@@H]4CC[C@@]3(C)[C@]1(C)CC2)NC(=O)[C@]12CCC(C)(C)C[C@@H]1C1=CC[C@@H]3[C@@]4(C)C/C(=C/c5ccco5)C(=O)C(C)(C)[C@@H]4CC[C@@]3(C)[C@]1(C)CC2 | 109% (inactive)
25 | COC(=O)N[C@H]1CCc2c(Cl)c(OC)c(OC)c(OC)c2-c2ccc(SC)c(=O)cc21 | -18.8% (active)
26 | O=C(CCCCC(=O)Nc1ccc2c(c1)/C(=C/c1ccc[nH]1)C(=O)N2)NO | 49% (inactive)
27 | N#C/C(=C\c1ccc(-c2ccccc2F)o1)c1nc(-c2ccco2)cs1 | -11% (active)
28 | CCC(=C(c1ccc(OCCCN(C)C)cc1)c1ccc(OCCCN(C)C)cc1)c1ccc(Cl)cc1 | -74.4% (active)
29 | CCC(C)CC(C)C(=O)c1c(O)ccn(OC)c1=O (stereo not given) | 69.4% (inactive)
30 | O=C1/C(=C/c2ccc([N+](=O)[O-])cc2)Oc2ccc(O)cc21 | -63.3% (active)
31 | COCCNc1ccc2ncc(C#Cc3cncc(C(=O)Nc4ccc(CN5CCN(C)CC5)c(C(F)(F)F)c4)c3)n2n1 | -59.9% (active)
32 | COc1cc(/C=C/c2cc(/C=C/c3ccc(O)c(OC)c3)n(-c3ccccc3)c(=O)n2)ccc1O | 63% (inactive)
33 | COc1cc(-c2cc(C(=O)N3CCN(C(=O)c4ccccc4NCc4ccco4)CC3)nc3cc(-c4ccccc4)nn23)cc(OC)c1OC | 0.207% (active)
34 | CCn1cc(CNc2ccc(C(=O)Nc3cc4cc(OC)c(OC)cc4c(C)n3)cc2)c(C)n1 | 23.2% (inactive)
35 | O=C(CCCCCn1c2ccccc2c2c3c(c4c5ccccc5[nH]c4c21)C(=O)N(O)C3=O)N1CCOCC1 | 3.68% (active)
36 | C=C(C)[C@@H]1CC[C@]2(C)[C@H](C=CC3=C4C[C@@](C)(CO)CC[C@]4(C)CC[C@]32C)[C@@]1(C)CCCN | -62.1% (active)
37 | O=C1/C=C/[C@@H](O)[C@@H]2C[C@@H](O)C[C@H]2/C=C/CCC[C@H](CO)O1 | -20.1% (active)
38 | CC(C)(C)CC(C)(C)Nc1c(-c2c(O)c3ccccc3oc2=O)nc2sccn12 | 86.6% (inactive)
39 | O=C(Nc1cc(Cl)ccc1O)c1cccc(Nc2ccnc(C(F)(F)F)c2)c1 | 16% (inactive)
40 | COc1cccc(/C=N\NC(=O)c2ccncc2)c1O | 64.4% (inactive)
